Assay results as given in the supplement of paper PMC10849652.
The full data set covers some 7,900 targets. This sample favours those with a hit. About 0.6% of all pairs of compound and target were hits. A number with no mark means an inactive call.

Key:
Assay in all cases: log2 fold change, soluble protein after heating vs DMSO (PISA); higher = thermal stabilisation; K562 cells, 10 uM, 30 min; active = over 0.2 and 3.5 SD of the protein, either way, in both replicates (recomputed)
[1] = compound: CC[C@@H]1C(=O)N(C)c2cnc(Nc3ccc(C(=O)NC4CCN(C)CC4)cc3OC)nc2N1C1CCCC1
Outline: (§1)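 Aliquots of K562 cells (2×10^6 cells/mL) treated with 10 μM compound for 30 min were heated for 3 min over 48°C-58°C. After pooling and extraction in PBS with 0.5% NP-40 at 4°C, soluble protein from a 21,000xg, 90 min spin was quantified by TMTpro 16plex LC-MS/MS with channel sums equalised. Thermal stability is expressed against control samples, from duplicates, as a log2 fold change.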

[2] = compound: CC[C@@H]1C(=O)N(C)c2cnc(Nc3ccc(C(=O)N[C@H]4CC[C@H](N5CCN(CC6CC6)CC5)CC4)cc3OC)nc2N1C(C)C [volasertib]
Outline: as §1

[3] = compound: CC[C@H](C)N1C=C(C2=C(C=C(C=C21)C3=CN=C(C=C3)N4CCNCC4)C(=O)NCC5=C(C=C(NC5=O)C)C)C
Outline: as §1

[4] = compound: CC[C@H](C)[C@@H](C(=O)N[C@@H]([C@@H](C)O)C(=O)N[C@@H](CC(C)C)C(=O)[C@]1(CO1)C)NC(=O)[C@H]([C@@H](C)CC)N(C)C(=O)C [epoxomicin]
Outline: as §1

[5] = compound: CCn1c(C(=O)N(C2CC2)C2CC2)cc2c3c(ncn3C)c(Nc3cc(C)n(C)n3)nc21
Outline: as §1

[6] = compound: CCn1cc(-c2ccnc3[nH]c(-c4cccc(CN(C)C)c4)cc23)c(-c2ccc(NC(=O)N(C)C)cc2)n1
Outline: as §1

[7] = compound: CN(CCOC1=CC=C(C=C1)C[C@H]2C(=O)NC(=O)S2)C3=CC=CC=N3 (racemic) [rosiglitazone]
Outline: as §1

[8] = compound: CN1C2=C(C3=C1C(=O)N(N=C3)CC4=CC(=CC=C4)N)SC(=C2)S(=O)C
Outline: as §1

[9] = compound: CN1CCC(CNc2ccc3ncc(-c4cccc(OC(F)(F)F)c4)n3n2)CC1
Outline: as §1

[10] = compound: CN1CCN(CCOc2cc(OC3CCOCC3)c3c(Nc4c(Cl)ccc5c4OCO5)ncnc3c2)CC1 [saracatinib]
Outline: as §1

[11] = compound: CN1CCN(c2nc(C3=C(c4c[nH]c5ccccc45)C(=O)NC3=O)c3ccccc3n2)CC1 [sotrastaurin]
Outline: as §1

[12] = compound: CN1CC[C@H](c2c(O)cc(O)c3c(=O)cc(-c4ccccc4Cl)oc23)[C@H](O)C1 [alvocidib]
Outline: as §1

[13] = compound: CN1CCc2c(c3ccccc3n2Cc2ccc(C(=O)NO)cc2)C1 [Tubastatin A]
Outline: as §1

[14] = compound: CNC(=O)C1=CC=CC=C1NC2=NC(=NC=C2Cl)NC3=C(C=C(C=C3)N4CCOCC4)OC
Outline: as §1

[15] = compound: CNCc1ccc(-c2[nH]c3cc(F)cc4c3c2CCNC4=O)cc1 [rucaparib]
Outline: as §1

[16] = compound: CNc1nc(-c2ccc3c(N)n[nH]c3c2)cc(N2C[C@@H](C(=O)NC3CCCCC3)CC[C@H]2C)n1
Outline: as §1

[17] = compound: COC(=O)N[C@@H](C)CNc1nccc(-c2cn(C(C)C)nc2-c2cc(Cl)cc(NS(C)(=O)=O)c2F)n1 [encorafenib]
Outline: as §1

[18] = compound: CN(C)CC(=O)Nc1ccc2[nH]c(=O)c3ccccc3c2c1
Outline: as §1

[19] = compound: CNC(=O)c1ccc(Nc2ncc(C(F)(F)F)c(NCc3nccnc3N(C)S(C)(=O)=O)n2)cc1 [defactinib]
Outline: as §1

[20] = compound: COC(=O)[C@H](CCSC)NC(=O)C1=C(C=C(C=C1)NC[C@H](CS)N)C2=CC=CC=C2
Outline: as §1

UniProt Q9Y605, sequence (Q9Y605 whole entry, looked up): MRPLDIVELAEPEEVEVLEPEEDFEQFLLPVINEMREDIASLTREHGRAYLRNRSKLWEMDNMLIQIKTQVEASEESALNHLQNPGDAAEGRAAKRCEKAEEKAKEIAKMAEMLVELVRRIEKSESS
UniProt Q7L1V2, sequence (Q7L1V2 whole entry, looked up): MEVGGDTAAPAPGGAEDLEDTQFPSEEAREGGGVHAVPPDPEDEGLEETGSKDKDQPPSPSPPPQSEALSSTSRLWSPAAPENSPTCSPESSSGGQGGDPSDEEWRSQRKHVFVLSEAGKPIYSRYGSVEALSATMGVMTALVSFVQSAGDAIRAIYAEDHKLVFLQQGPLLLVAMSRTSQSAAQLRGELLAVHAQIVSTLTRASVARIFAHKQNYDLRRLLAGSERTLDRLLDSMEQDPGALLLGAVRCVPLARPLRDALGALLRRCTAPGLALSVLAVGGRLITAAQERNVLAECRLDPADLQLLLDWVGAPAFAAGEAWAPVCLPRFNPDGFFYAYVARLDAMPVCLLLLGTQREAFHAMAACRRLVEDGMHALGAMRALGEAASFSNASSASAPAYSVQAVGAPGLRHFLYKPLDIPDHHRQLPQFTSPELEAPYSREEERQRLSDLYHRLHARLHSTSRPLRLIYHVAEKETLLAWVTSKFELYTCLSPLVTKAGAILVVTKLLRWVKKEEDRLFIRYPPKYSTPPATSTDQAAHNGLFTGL
UniProt P03886, sequence (P03886 whole entry, looked up): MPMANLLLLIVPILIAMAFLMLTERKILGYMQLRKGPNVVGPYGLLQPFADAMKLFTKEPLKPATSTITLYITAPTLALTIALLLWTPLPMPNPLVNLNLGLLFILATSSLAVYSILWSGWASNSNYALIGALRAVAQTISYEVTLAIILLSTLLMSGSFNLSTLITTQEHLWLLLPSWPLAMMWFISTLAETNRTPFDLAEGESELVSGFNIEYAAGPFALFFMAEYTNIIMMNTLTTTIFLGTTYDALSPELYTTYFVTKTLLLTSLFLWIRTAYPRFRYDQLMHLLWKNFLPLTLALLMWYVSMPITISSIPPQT
UniProt Q9UH92, sequence (Q9UH92 whole entry, looked up): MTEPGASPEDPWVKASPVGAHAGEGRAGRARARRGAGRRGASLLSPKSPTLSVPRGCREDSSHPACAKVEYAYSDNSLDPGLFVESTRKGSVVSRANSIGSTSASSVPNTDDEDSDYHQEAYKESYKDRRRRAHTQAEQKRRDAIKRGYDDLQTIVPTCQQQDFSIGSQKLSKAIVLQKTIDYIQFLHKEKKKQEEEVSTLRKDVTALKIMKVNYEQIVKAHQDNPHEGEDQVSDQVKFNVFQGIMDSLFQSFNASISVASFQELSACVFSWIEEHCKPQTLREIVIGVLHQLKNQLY
UniProt O60361, sequence (O60361 whole entry, looked up): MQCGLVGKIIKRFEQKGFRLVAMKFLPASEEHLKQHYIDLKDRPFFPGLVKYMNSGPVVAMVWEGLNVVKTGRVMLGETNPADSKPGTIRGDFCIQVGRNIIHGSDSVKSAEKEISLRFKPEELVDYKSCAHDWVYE
UniProt Q96RE7, sequence (Q96RE7 whole entry, looked up): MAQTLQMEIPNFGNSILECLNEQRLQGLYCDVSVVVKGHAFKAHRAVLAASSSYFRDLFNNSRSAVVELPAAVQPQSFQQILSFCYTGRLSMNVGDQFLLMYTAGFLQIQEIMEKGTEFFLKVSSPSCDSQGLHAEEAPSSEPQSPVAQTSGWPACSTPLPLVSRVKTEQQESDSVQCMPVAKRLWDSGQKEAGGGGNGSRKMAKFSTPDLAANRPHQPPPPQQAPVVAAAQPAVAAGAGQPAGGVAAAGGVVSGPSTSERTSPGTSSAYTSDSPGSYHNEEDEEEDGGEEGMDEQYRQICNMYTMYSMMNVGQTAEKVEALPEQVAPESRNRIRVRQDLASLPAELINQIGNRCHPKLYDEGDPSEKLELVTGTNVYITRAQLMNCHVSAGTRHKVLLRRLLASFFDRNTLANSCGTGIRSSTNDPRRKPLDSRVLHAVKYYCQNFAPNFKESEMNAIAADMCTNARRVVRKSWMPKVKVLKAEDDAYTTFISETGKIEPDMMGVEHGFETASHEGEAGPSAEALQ
UniProt Q8WZ82, sequence (Q8WZ82 whole entry, looked up): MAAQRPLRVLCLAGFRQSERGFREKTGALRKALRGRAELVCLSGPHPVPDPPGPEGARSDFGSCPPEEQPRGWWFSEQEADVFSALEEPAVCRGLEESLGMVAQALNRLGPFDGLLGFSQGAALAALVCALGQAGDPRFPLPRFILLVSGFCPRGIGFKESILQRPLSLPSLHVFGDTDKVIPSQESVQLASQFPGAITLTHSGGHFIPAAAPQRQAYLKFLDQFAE
UniProt O75052, sequence (O75052 whole entry, looked up): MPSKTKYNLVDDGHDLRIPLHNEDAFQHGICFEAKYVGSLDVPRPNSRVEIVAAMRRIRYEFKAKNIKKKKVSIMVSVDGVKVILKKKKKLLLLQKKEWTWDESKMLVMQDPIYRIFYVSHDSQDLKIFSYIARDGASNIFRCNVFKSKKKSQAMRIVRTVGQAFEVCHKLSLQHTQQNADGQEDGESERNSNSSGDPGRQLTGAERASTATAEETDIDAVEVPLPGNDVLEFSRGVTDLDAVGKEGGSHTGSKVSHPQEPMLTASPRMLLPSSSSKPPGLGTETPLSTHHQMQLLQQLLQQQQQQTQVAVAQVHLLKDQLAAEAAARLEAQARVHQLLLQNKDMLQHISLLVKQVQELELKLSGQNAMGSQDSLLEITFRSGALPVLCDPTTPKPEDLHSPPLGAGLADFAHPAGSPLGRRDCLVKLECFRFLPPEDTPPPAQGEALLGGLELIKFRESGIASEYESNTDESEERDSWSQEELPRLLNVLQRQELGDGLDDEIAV
UniProt Q9H3L0, sequence (Q9H3L0 whole entry, looked up): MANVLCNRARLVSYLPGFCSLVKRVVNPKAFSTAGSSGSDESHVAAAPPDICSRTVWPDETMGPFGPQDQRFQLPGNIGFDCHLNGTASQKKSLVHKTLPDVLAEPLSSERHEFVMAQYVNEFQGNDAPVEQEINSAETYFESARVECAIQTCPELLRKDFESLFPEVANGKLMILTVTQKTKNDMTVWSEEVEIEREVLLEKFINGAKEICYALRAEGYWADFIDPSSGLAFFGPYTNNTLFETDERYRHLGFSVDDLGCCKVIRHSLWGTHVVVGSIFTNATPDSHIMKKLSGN
UniProt P53370, sequence (P53370 whole entry, looked up): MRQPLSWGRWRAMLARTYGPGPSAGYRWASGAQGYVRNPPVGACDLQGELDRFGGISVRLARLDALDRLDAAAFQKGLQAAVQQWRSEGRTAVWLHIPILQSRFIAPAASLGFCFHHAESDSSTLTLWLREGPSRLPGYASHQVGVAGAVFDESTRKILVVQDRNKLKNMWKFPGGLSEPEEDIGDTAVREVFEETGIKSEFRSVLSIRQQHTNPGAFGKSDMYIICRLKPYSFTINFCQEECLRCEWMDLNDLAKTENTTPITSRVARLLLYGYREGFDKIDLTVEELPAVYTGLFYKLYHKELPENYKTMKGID
UniProt Q9UHC9, sequence (Q9UHC9 whole entry, looked up): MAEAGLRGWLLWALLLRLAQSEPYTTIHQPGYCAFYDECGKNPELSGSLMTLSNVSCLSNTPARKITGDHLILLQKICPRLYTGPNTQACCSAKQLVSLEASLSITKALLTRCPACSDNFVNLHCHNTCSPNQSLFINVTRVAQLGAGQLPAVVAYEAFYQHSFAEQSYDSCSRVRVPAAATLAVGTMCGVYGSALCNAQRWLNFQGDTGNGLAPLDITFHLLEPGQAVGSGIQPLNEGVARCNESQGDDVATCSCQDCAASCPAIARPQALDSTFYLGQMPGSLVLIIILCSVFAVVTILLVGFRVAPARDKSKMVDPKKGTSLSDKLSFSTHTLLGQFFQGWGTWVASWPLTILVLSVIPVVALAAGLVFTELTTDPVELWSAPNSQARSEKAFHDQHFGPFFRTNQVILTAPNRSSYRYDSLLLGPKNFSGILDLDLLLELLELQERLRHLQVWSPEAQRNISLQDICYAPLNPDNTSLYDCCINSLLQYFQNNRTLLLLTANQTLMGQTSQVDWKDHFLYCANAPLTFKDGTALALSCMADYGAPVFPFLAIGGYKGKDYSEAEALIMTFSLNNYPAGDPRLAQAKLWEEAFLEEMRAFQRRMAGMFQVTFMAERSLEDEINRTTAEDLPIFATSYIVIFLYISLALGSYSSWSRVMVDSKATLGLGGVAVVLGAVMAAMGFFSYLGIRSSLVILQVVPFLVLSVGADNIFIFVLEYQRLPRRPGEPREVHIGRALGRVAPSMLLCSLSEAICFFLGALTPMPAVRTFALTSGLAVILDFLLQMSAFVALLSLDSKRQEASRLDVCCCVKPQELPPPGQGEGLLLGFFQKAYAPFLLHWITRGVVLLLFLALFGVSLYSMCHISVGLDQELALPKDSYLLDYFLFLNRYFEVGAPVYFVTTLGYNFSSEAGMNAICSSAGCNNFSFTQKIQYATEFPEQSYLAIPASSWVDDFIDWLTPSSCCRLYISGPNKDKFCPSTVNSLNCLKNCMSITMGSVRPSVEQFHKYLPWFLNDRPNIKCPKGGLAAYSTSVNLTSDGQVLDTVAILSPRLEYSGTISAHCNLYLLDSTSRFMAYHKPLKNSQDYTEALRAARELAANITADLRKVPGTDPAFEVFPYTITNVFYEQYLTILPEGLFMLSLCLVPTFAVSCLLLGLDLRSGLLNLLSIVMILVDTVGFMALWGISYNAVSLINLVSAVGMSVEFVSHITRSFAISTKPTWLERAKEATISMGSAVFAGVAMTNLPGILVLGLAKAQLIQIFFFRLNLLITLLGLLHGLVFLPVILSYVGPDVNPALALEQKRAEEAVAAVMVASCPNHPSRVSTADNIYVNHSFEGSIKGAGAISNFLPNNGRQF
UniProt Q8WUY8, sequence (Q8WUY8 whole entry, looked up): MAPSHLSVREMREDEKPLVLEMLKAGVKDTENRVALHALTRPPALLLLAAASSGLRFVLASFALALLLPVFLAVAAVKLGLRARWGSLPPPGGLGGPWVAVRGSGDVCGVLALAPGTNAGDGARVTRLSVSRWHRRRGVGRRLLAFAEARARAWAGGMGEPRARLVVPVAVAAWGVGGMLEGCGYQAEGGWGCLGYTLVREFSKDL

Target	log2 fold change [1]	log2 fold change [2]	log2 fold change [3]	log2 fold change [4]	log2 fold change [5]	log2 fold change [6]	log2 fold change [7]	log2 fold change [8]	log2 fold change [9]	log2 fold change [10]	log2 fold change [11]	log2 fold change [12]	log2 fold change [13]	log2 fold change [14]	log2 fold change [15]	log2 fold change [16]	log2 fold change [17]	log2 fold change [18]	log2 fold change [19]	log2 fold change [20]
MLX (UniProt Q9UH92)	0.047	-0.734 (active)	-0.007	0.162	-0.04	0	0.052	0.142	-0.315	-0.171	-0.084	-0.037	0.075	-0.149	-0.169	0.004	0.149			
MON1B (UniProt Q7L1V2)	-0.002	-0.183	-0.021	-0.028	-0.025	0.013	0.016	-0.011	-0.377 (active)	0.005	-0.028	-0.057	0.048	-0.011	-0.015	-0.036	0.037	-0.024	0.016	-0.013
NUDT6 (UniProt P53370)	0.177	0.041	-0.289	0.031	0.016			-0.132		0.063		0.165	0.098	0.014	-0.38	-0.023	-0.024	-0.055	0.066	-0.087
MRFAP1 (UniProt Q9Y605)	-0.107	-0.386	0		0.029	0.022	0.048	-0.08	-0.032	-0.118	0.102	-0.097	0.329	-0.003	-0.099	-0.002	0.141	0.242	-0.051	-0.027
NACC1 (UniProt Q96RE7)	-0.32	-0.616 (active)	0.112	0.002	-0.079	-0.022	0.095	0	-0.259	-0.055	-0.141	-0.26	0.034	-0.063	0.01	-0.006	0.13	0.033	-0.312	-0.021
NCOA7 (UniProt Q8NI08)	-0.035	-0.287 (active)	0.124	0.021	-0.091	-0.004	0.099	-0.009	-0.265	-0.05	-0.074	-0.052	-0.02	-0.011	-0.029	-0.064	0.019	-0.002	-0.099	0.039
NPC1L1 (UniProt Q9UHC9)	-0.029	-0.016	0.2				0.045	-0.081		-0.026	0.033	0.013	0.005		-0.06	-0.051	-0.038	-0.016	-0.093	0.093
NOS1AP (UniProt O75052)	0.092	0.035		0.056	0.04		-0.001					0.179	-0.112	-0.089	-0.403		0.092	0.225	0.193	-0.074
OVCA2 (UniProt Q8WZ82)	-0.352	-0.47	0.083			0.086	-0.033		-0.116						0.116		-0.052			
NME2P1 (UniProt O60361)	0.117	0.03	-0.177	0.033	-0.162	0.198	0.166		-0.074		0.057	0.004	0.059	-0.145	-0.814 (active)		0.003	-0.021	0.034	-0.017
MRPL34 (UniProt Q9BQ48)	0.061	0.029	-0.007	-0.042	-0.042	0.109	-0.028	0.232	0.048	-0.09	0	0.117	0.119	0.086	0.101	0.169	0.055	-0.065	0.138	0.035
NAA11 (UniProt Q9BSU3)	-0.013	-0.041	0.044	0.063	0.015		-0.053	0.001		0.033	-0.247	-0.038	0.035	-0.078	0.135	-0.133	0.022	-0.114	-0.132	0.034
MMADHC (UniProt Q9H3L0)	-0.024	-0.482 (active)	0.087		-0.013	0.03	0.015	0.047	0.181	-0.044		0.031	0.07	-0.011	0.139	0.062	-0.031	0.006	-0.061	-0.011
MT-ND1 (UniProt P03886)	-0.157	0.147	0.035	0.063	0.094		-0.071	-0.115		0.1	-0.005	-0.071	0.123	-0.025	-0.041	-0.11	0.017	0.253	-0.068	-0.058
NAT14 (UniProt Q8WUY8)	-0.192	-0.261	0.063	-0.024	0.064		0.095	-0.107		-0.054	0.068	-0.134	-0.02	0	-0.002	-0.005	0.002	0.077	-0.235	0.163
OSBPL3 (UniProt Q9H4L5)	0.136	0.621	-0.126	-0.37	-0.235			0.164		-0.284	-0.414	0.234	0.219	0.312	0.518	0.122	0.006	0	0.127	-0.11
MRPS16 (UniProt Q9Y3D3)	0.012	-0.088	0.018	0.041	0.047	-0.116	-0.071		0.052		-0.039	-0.098	0.008	-0.115	0.084		0.138	0.046	0.043	0
NEK3 (UniProt P51956)	-0.046	-0.162	0.167	0.067	-0.024	-0.125		0.002	-0.465 (active)	0.022	-0.125	-0.169	-0.194	-0.027	-0.013	0.007	0	0.014	-0.182	0.036
